Source: PubChem BioAssay (National Center for Advancing Translational Sciences (NCATS))
This is a sample that favours compounds with a hit; in the whole collection about 18% have one here.
CtBP-E1A blk: blocks the CtBP interaction with E1A; AlphaScreen GST-E1A/His-CtBP binding, 1536-well; active compounds read low; activity change, % (no concentration beside the values); 340,000 compounds, 0.49% hits; AID 651724; in the data active means activity change below about -65%; inconclusive means mostly about -30% to -63%
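Homogeneous bead-based format: GST-tagged E1A captured on glutathione donor beads, His-tagged CtBP on nickel acceptor beads; compounds precede bead addition by 2 h at 37 °C.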
Six1-Eya2 inh: inhibitors of human Six1/Eya2 interaction. AID 651725. activity change, % (concentration not given with the values). AlphaScreen GST-Six1/His-Eya2 binding, biochemical; active compounds read low. Q15475+O00167. 360,000 compounds, 0.56% hits; in the data active means activity change below about -65%; inconclusive means mostly about -30% to -63%
Target sequence (O00167 whole entry, looked up): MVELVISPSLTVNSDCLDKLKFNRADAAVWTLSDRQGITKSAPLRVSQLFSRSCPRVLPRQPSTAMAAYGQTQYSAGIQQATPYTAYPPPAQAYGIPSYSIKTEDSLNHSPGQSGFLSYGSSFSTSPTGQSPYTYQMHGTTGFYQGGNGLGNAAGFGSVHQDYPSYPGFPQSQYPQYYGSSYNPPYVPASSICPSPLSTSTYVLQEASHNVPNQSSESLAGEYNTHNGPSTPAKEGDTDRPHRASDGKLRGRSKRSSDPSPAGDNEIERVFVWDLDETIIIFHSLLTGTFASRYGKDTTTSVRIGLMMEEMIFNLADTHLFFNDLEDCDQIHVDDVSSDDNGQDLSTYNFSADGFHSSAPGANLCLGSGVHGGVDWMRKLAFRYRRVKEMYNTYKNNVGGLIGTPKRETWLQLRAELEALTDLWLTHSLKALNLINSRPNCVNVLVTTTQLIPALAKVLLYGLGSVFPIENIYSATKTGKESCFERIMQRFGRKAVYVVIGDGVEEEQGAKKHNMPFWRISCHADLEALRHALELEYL
Target sequence (Q15475 whole entry, looked up): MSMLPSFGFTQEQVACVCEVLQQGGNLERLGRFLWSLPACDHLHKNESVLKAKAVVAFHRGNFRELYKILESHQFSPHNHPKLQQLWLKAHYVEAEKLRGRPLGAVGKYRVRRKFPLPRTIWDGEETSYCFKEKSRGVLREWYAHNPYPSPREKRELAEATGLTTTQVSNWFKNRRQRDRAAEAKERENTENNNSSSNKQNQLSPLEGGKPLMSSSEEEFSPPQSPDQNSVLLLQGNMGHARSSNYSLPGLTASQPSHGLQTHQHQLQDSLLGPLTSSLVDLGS
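Homogeneous AlphaScreen proximity assay pairing GST-Six1 with His-tagged Eya2 (added as 5X mix: 250 nM and 500 nM) in 50 mM Tris pH 8.0, 300 mM NaCl, 1 mM TCEP. Glutathione donor and nickel acceptor beads; 1 h, 37 °C, dark.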
DT40 TDP1 CPT: DT40-hTDP1 cell growth loss with CPT. Potency, µM (doses to about 46.2 µM), for inactives: at the highest dose activity change, negative = growth inhibition, hits mostly inhibitors. chicken DT40 Tdp1-/-;hTDP1 cells + 20 nM CPT, ATP luminescence, 48 h. 420,000 compounds, 12% hits; further: potency means the concentration at half of the fitted maximal effect; nearly all actives have a fitted effect of over 55% in size
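Chicken DT40 Tdp1-/- cells complemented with human TDP1, 400 cells/well, exposed to compounds plus 20 nM camptothecin for at least 48 h at 37 C; viability read as ATP content by CellTiter-Glo luminescence.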
DT40 TDP1 no CPT: qHTS for Inhibitors of human tyrosyl-DNA phosphodiesterase 1 (TDP1): qHTS in cells in absence of CPT. DT40 Tdp1-/- hTDP1 cells, no CPT, ATP luminescence, 48 h. Potency, µM (doses to about 46.2 µM), inactives show top-dose activity change, negative = growth inhibition, hits mostly inhibitors. 420,000 compounds, 15% hits; further: potency means the concentration at half of the fitted maximal effect; nearly all actives have a fitted effect of over 55% in size
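Compound effects on proliferation are scored in DT40 Tdp1-/-;hTDP1 cells in the absence of CPT. ATP levels (CellTiter-Glo luminescence) are recorded after a ≥48 hr, 37 °C incubation.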
TDP1 block: blocks human tyrosyl-DNA phosphodiesterase 1; AID 485290; 350,000 compounds, 0.28% hits; Potency, µM (series often up to 130 µM), without a hit: at the highest dose activity change, negative = inhibition, most hits filed as inhibitors; recombinant TDP1, AlphaScreen DNA substrate cleavage; further: potency means the concentration at half of the fitted maximal effect; nearly all actives have a fitted effect of over 40% in size
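Steps: enzyme plus compound, 15 min RT; add biotin/phosphotyrosine-FITC oligonucleotide (15 nM final), react 5 min; add donor/acceptor beads (10 ug/ml final), 10 min; read AlphaScreen. Tdp1 at 1 nM final.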
IL1B secr inh: inhibitors of inflammasome signaling (IL-1 beta secretion); THP-1 LPS/ATP IL-1B secretion, AlphaLISA, 16 h; active compounds read low; activity change, % at 57.5 µM; 360,000 compounds, 4.7% hits; AID 743279; in the data active means activity change below about -50%; inconclusive means mostly about -30% to -49%
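Secreted IL-1B measured by AlphaLISA bead assay after 16 h compound exposure of THP-1 cells; compounds (final up to 57.5 uM) added 1 h before LPS (250 ng/mL) and ATP (1.25 mM) stimulation; lower signal means less secretion.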
* = called active by the depositor; ! = not confirmed by another sample; [ ] = another dose, or the depositor's remark. Unless noted, the call rests on the fitted dose curve; in most records, active means well fitted curve in the direction sought with a large enough effect; inconclusive means small, poorly fitted or top-dose-only effect, or another doubt; inactive means no such curve, though single readings can be large; an effect the other way counts as inactive or inconclusive. On the % scale 0 is the no-effect control and ±100 the full control effect.

COc1ccc(Cl)c(-c2cc(C(=O)NCc3ccco3)[nH]n2)c1 was read as CtBP-E1A blk -4.8, Six1-Eya2 inh -12.6, DT40 TDP1 CPT -22.5%, DT40 TDP1 no CPT -23.5% and IL1B secr inh -29.8.
Screening Cc1ccc(-c2nc3c(Cl)cc(Cl)cc3c(=O)n2O)cc1 returned Six1-Eya2 inh -5.8, DT40 TDP1 CPT inconclusive, DT40 TDP1 no CPT 18.4µM* and IL1B secr inh 40.3.
`COc1ccc(-c2nc(N3CCOCC3)nc3n[nH]c(N)c23)cc1` gave CtBP-E1A blk 3.9, Six1-Eya2 inh -2.5, DT40 TDP1 CPT 18.4µM*, DT40 TDP1 no CPT 18.4µM*, TDP1 block 0.0% and IL1B secr inh -70.3*.
For CC(=O)c1ccc(Oc2nc3c(c(=O)n(C)c(=O)n3C)n2C)cc1 the results were CtBP-E1A blk 8.0, Six1-Eya2 inh 5.7, DT40 TDP1 CPT 15.5%, DT40 TDP1 no CPT 1.5%, TDP1 block 1.2% and IL1B secr inh 18.8.
O=C(Nc1ccc(-c2nc3ccccc3[nH]2)cc1)c1c(F)c(F)c(F)c(F)c1F was read as CtBP-E1A blk 15.7, Six1-Eya2 inh 20.4, DT40 TDP1 CPT -2.2%, DT40 TDP1 no CPT -6.6%, TDP1 block 0.0% and IL1B secr inh -6.8.
Screening CCCCCCC1CCC(C(=O)Nn2c(C)nc3ccccc3c2=O)CC1 (stereo not drawn) returned CtBP-E1A blk 6.8, Six1-Eya2 inh 1.2, DT40 TDP1 CPT inconclusive, DT40 TDP1 no CPT 18.4µM*, TDP1 block 7.8% and IL1B secr inh 24.2.
NC(=O)c1c(NC(=O)c2c(F)cccc2F)sc2c1CCN(Cc1ccccc1)C2 was read as CtBP-E1A blk -0.9, Six1-Eya2 inh 1.6, DT40 TDP1 CPT inconclusive, DT40 TDP1 no CPT 16.4µM* and IL1B secr inh -8.1.
O=C(Nc1cccnc1)C1CC(c2ccccc2O)=NO1 (stereo not drawn) was read as CtBP-E1A blk 8.7, Six1-Eya2 inh -5.9, DT40 TDP1 CPT -24.7%, DT40 TDP1 no CPT -24.8%, TDP1 block 3.4% and IL1B secr inh -7.4.
For CCOc1ccccc1NC(=O)CN(CCc1ccccc1)S(=O)(=O)c1ccc(C)cc1 the results were DT40 TDP1 CPT inconclusive, DT40 TDP1 no CPT 16.4µM* and TDP1 block -1.3%[12.3 µM].
For CCNc1nnc(SCC(=O)c2cc(C)n(C3CC3)c2C)s1 the results were CtBP-E1A blk 1.7, Six1-Eya2 inh -1.5, DT40 TDP1 CPT -19.9%, DT40 TDP1 no CPT inconclusive, TDP1 block 11.0% and IL1B secr inh -12.6.
CCOC(=O)c1cnc(-n2nc(C)cc2C)nc1N1CC(C)OC(C)C1 (stereo not drawn) was read as CtBP-E1A blk -9.5, Six1-Eya2 inh -9.2, DT40 TDP1 CPT inconclusive, DT40 TDP1 no CPT 20.6µM* and IL1B secr inh -10.0.
For Oc1ccc(/C=C/c2ccccc2F)c2cccnc12 the results were TDP1 block -2.2%.
Screening COc1ccc(NC(=O)c2cnc(SC)nc2)cc1 returned Six1-Eya2 inh 8.4, DT40 TDP1 CPT 14.6µM*, DT40 TDP1 no CPT 11.6µM*, TDP1 block 3.6% and IL1B secr inh 8.8.
`CCCNC(=O)C1(C)CCCN(C(=O)c2ccc(C)c(F)c2)C1` (stereo not drawn) gave CtBP-E1A blk 0.0, Six1-Eya2 inh 0.0, DT40 TDP1 CPT -18.8%, DT40 TDP1 no CPT -20.5% and IL1B secr inh 0.0.
Cc1cc2c(c(/C=C/C(=O)c3ccccc3)c1)OC1(C=C2)Oc2ccccc2C(=O)N1C (stereo not drawn) was read as CtBP-E1A blk 0.0, Six1-Eya2 inh -0.1, DT40 TDP1 CPT inconclusive, DT40 TDP1 no CPT 25.9µM*, TDP1 block 3.5% and IL1B secr inh -104.4*.
For CCN(c1ccccc1)S(=O)(=O)c1ccc(OC)c(NC(=O)C2CC(=O)N(Cc3ccccc3)C2)c1 (stereo not drawn) the results were Six1-Eya2 inh 8.2, DT40 TDP1 CPT inconclusive, DT40 TDP1 no CPT inconclusive, TDP1 block 3.1% and IL1B secr inh -53.8*.
`Cc1ccc(-c2nc(NCC3CCCO3)sc2C)cc1` (stereo not drawn) gave CtBP-E1A blk -0.5, Six1-Eya2 inh -7.9, DT40 TDP1 CPT inconclusive, DT40 TDP1 no CPT -27.0%, TDP1 block 6.0% and IL1B secr inh -3.2.
Screening Cc1ccccc1CN1C(=O)C2(OCCCO2)c2ccccc21 returned CtBP-E1A blk 11.1, Six1-Eya2 inh 3.5, DT40 TDP1 CPT 11.2µM*, DT40 TDP1 no CPT inconclusive, TDP1 block 2.9% and IL1B secr inh -8.3.
Cc1cccc(Nc2ncnc3onc(-c4ccc(F)cc4)c23)c1C was read as CtBP-E1A blk 4.7, Six1-Eya2 inh 6.6, DT40 TDP1 CPT inconclusive, DT40 TDP1 no CPT inconclusive and IL1B secr inh 11.8.
For CCOCC(=O)Nc1ccc(-c2cn3cccnc3n2)cc1 the results were CtBP-E1A blk 42.7, Six1-Eya2 inh 22.6, DT40 TDP1 CPT 14.6µM*, DT40 TDP1 no CPT -27.2%, TDP1 block 0.0% and IL1B secr inh 24.7.
C=CCNC(=O)c1onc(CSc2ccc(F)c(F)c2)c1C(=O)NCC=C was read as CtBP-E1A blk 15.6, Six1-Eya2 inh 5.9, DT40 TDP1 CPT 2.8%, DT40 TDP1 no CPT 3.5% and IL1B secr inh -7.9.
`COc1ccc(C(=O)COC(=O)c2ccccn2)cc1OC` gave CtBP-E1A blk inconclusive, Six1-Eya2 inh -16.0, DT40 TDP1 CPT 3.3%, DT40 TDP1 no CPT 5.3%, TDP1 block 0.3% and IL1B secr inh -5.1.
For O=C(NCCc1ccccc1)C1(c2ccccc2)CC1(Cl)Cl (stereo not drawn) the results were CtBP-E1A blk 9.9, Six1-Eya2 inh 1.5, DT40 TDP1 CPT -11.2%, DT40 TDP1 no CPT -22.2%, TDP1 block 3.9% and IL1B secr inh -7.0.
For CNc1ncnc2ccc(-c3cccc(OC)c3)cc12 the results were DT40 TDP1 CPT 16.4µM* and DT40 TDP1 no CPT 23.1µM*.
Screening CC(C)(C)c1cc(O)c(C(C)(C)C)cc1O returned DT40 TDP1 CPT 10.6µM*!, DT40 TDP1 no CPT 11.9µM*! and TDP1 block 11.0%.
For CN1CCN(c2ccc(Cl)cc2NC(=O)CC2OC(=O)c3ccccc32)CC1 (stereo not drawn) the results were CtBP-E1A blk -0.3, Six1-Eya2 inh 3.0, DT40 TDP1 CPT -28.1%, DT40 TDP1 no CPT -29.7%, TDP1 block -0.4% and IL1B secr inh -15.0.
For COc1cc(C)ccc1NC(=O)Cc1csc(NC(=O)Nc2ccccc2OC)n1 the results were CtBP-E1A blk -5.2, Six1-Eya2 inh -14.2, DT40 TDP1 CPT 23.1µM*, DT40 TDP1 no CPT 23.1µM*, TDP1 block 2.2% and IL1B secr inh 2.8.
Screening Cc1ccc(N2C(=O)CC3(CCCC3)CC2=O)cc1 returned CtBP-E1A blk 5.3, Six1-Eya2 inh 2.3, DT40 TDP1 CPT 0.3%, DT40 TDP1 no CPT 3.9%, TDP1 block 0.0% and IL1B secr inh -4.4.
